Sampled rows, rich in hits. Any-hit rate of the full collection: about 21%.
CHX counter: affects cycloheximide protein synthesis inhibition readout, counter-screen. 12% of 300,000 active. max response, %. AID 2314. cell reporter, cycloheximide protein synthesis inhibition counterscreen; in the data active means max response mostly above about 13%, no sharp cut-off; inactive means mostly below about 14%; further: read at 38.3 µM for the half of the compounds with a filed dose; 0% is about no effect
Pf growth 96h: P. falciparum growth inhibition at 96 hour, primary screen for plastid delayed-death inhibitors; P. falciparum luciferase reporter growth, 96 h; Potency, µM (top dose mostly 28.7 µM), for inactives: at the highest dose activity change, negative = inhibition, hits mostly inhibitors; 6.9% of 320,000 active; AID 504834; further: potency means the concentration at half of the fitted maximal effect; on the % scale 0 is the no-effect control and ±100 the full control effect
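Erythrocytes infected with luciferase-expressing P. falciparum were dispensed at 2% hematocrit and 0.05% parasitemia (final), then incubated with compounds 96 hours at 37 C in 5% CO2. Luminescence after detection reagent addition reported growth.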
Pf growth 48h: inhibits P. falciparum growth in the first generation, 48 h; AID 504832; Potency, µM (titrated, usually from 28.7 µM), inactives show at the highest dose activity change, negative = inhibition, usual class: inhibitors; P. falciparum luciferase growth in erythrocytes, 48 h; 5.9% of 310,000 active; further: potency means the concentration at half of the fitted maximal effect; on the % scale 0 is the no-effect control and ±100 the full control effect
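Firefly luciferase activity from engineered P. falciparum reports growth; inhibitors lower the luminescent signal. Cultures contained 2% hematocrit erythrocytes at 0.1% final parasitemia.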
Shiga inhibitor: inhibitors of Shiga toxin in Vero cells; Vero cells, Shiga toxin protein synthesis inhibition reporter; inhibition, % at 38.7 µM; 9.2% of 290,000 active; AID 2315; in the data active means inhibition mostly above about 28%, no sharp cut-off; inactive means mostly below about 43%; further: 0% is about no effect
Starred values were filed as active, the others as inactive. Unless noted, the call rests on the fitted dose curve; in most records, active means well fitted inhibition curve with a large enough effect; inconclusive means small, poorly fitted or top-dose-only effect, or another doubt; inactive means no such curve, though single readings can be large or run the other way.

Screening O=C(NCCCn1ccnc1)c1ccc2ccccc2c1 returned CHX counter 1, Pf growth 96h 12µM*, Pf growth 48h 1% and Shiga inhibitor 15.
Screening CCc1ccc(C(=O)CN2C(=O)NC3(CCc4ccccc43)C2=O)cc1 (stereo unspecified) returned Pf growth 96h inconclusive and Pf growth 48h -8%.
For O=C(NCCCc1ccccc1)c1ccncc1 the results were CHX counter 9, Pf growth 48h 17% and Shiga inhibitor -9.
Screening COc1cc2c(cc1OC)C(c1cc3cccc(C)c3[nH]c1=O)N(C(=O)c1ccco1)CC2 (stereo unspecified) returned CHX counter 2, Pf growth 96h -6%, Pf growth 48h 12µM* and Shiga inhibitor 10.
Screening CC1=C(C(=O)Nc2ccccc2)C(c2ccncc2)n2nnnc2N1 (stereo unspecified) returned CHX counter -6, Pf growth 96h 0.93µM*, Pf growth 48h 27% and Shiga inhibitor -14.
Cc1[nH]c2ccc(C(=O)OC(C)C(=O)NC3(C#N)CCCCC3)cc2c1C (stereo unspecified) was read as Pf growth 96h -22% and Pf growth 48h inconclusive.
CCc1ccc(C(C(=O)NCCOC)N(C(=O)Cn2nnc3ccccc32)c2cccnc2)cc1 (stereo unspecified) was read as CHX counter -3, Pf growth 96h inconclusive, Pf growth 48h -7% and Shiga inhibitor -5.
`CC1=NN(C(=O)c2ccco2)C(O)(c2ccccc2)C1` (stereo unspecified) gave CHX counter 45*, Pf growth 96h inconclusive, Pf growth 48h inconclusive and Shiga inhibitor 80*.
Screening CCOC(=O)c1ccc(Nc2ncnc3nc[nH]c23)cc1 returned CHX counter 22*, Pf growth 96h 10%, Pf growth 48h 62% and Shiga inhibitor 44*.
For Oc1cccc(/C=N/Nc2nn3cnnc3c3ccccc23)c1 the results were CHX counter -2, Pf growth 96h 4%, Pf growth 48h 12% and Shiga inhibitor 24.
Screening COc1ccccc1NC(=S)NC(=O)c1c(-c2ccccc2Cl)noc1C returned CHX counter 7, Pf growth 96h 22%, Pf growth 48h inconclusive and Shiga inhibitor -3.
Screening COc1cc(CN(C)CC2CCCN(CCc3ccc(F)cc3)C2)c(Cl)cc1O (stereo unspecified) returned CHX counter -3, Pf growth 96h inconclusive, Pf growth 48h 12µM* and Shiga inhibitor 2.
CCOc1cc(-c2ccccc2)nc(N)n1 was read as CHX counter 49*, Pf growth 96h -8%, Pf growth 48h 130% and Shiga inhibitor 106*.
For CSc1ccccc1NC(=O)COC(=O)c1ccccc1Cc1ccccc1 the results were CHX counter 0, Pf growth 96h inconclusive, Pf growth 48h inconclusive and Shiga inhibitor 23.
Screening CC(=O)c1cccc(N(C(=O)CNC(=O)c2cccs2)C(C(=O)NCC2CCCO2)c2ccccc2)c1 (stereo unspecified) returned CHX counter -1, Pf growth 96h 0%, Pf growth 48h inconclusive and Shiga inhibitor 24.
Screening CCCOc1ccc(-c2cnc(N)s2)cc1 returned CHX counter 50*, Pf growth 96h 265%, Pf growth 48h 179% and Shiga inhibitor 64*.
Screening COc1ccccc1-n1cnc2sc(-c3ccccc3)cc2c1=O returned CHX counter 25, Pf growth 96h 0%, Pf growth 48h 36% and Shiga inhibitor 71.
`Cc1cccc(CN2C(=O)N/C(=C/c3ccc(C)s3)C2=O)c1` gave CHX counter 23*, Pf growth 96h 3.3µM* and Shiga inhibitor 47.
For O=c1c2ccccc2ncn1CCOc1ccccc1[N+](=O)[O-] the results were CHX counter 26*, Pf growth 96h 22%, Pf growth 48h 3% and Shiga inhibitor 37.
For COc1ccccc1CNC(=O)CC12CC3CC(CC(Br)(C3)C1)C2 the results were CHX counter -5, Pf growth 96h -12%, Pf growth 48h inconclusive and Shiga inhibitor -7.
`Cc1cccc(S(=O)(=O)Nc2nc3ccccc3nc2NCc2ccc3c(c2)OCO3)c1` gave CHX counter 10, Pf growth 96h 2%, Pf growth 48h 5% and Shiga inhibitor -3.
For CCN1CCN(C(=O)c2cc(=O)c3cc(C)ccc3o2)CC1 the results were CHX counter -1, Pf growth 96h 0%, Pf growth 48h -4% and Shiga inhibitor -3.
For CN=C(Nc1ccc(C)c(C)c1)SC1CC(=O)N(c2ccc(OC)cc2)C1=O (stereo unspecified) the results were CHX counter -2, Pf growth 96h 47%, Pf growth 48h 12µM* and Shiga inhibitor 42.
`O=C(Nc1ccc2c(c1)C(=O)NC2=O)c1cccc(C(F)(F)F)c1` gave CHX counter -1, Pf growth 96h 47%, Pf growth 48h 62% and Shiga inhibitor -5.
For Cc1cc(C)n(C(=O)CNc2ccc(C)c(C)c2)n1 the results were CHX counter 32*, Pf growth 96h 458%, Pf growth 48h 6% and Shiga inhibitor 29.
Screening O=C(OCC(=O)N1CCc2ccccc21)c1ccccn1 returned CHX counter 32*, Pf growth 96h inconclusive, Pf growth 48h 31% and Shiga inhibitor 52.
Screening O=C(c1ccccc1)c1cc2ccc(O)cc2oc1=O returned CHX counter 21*, Pf growth 96h 0.17µM*, Pf growth 48h 47% and Shiga inhibitor 36.
Screening CNC(=O)CSc1ncnc2c1cnn2-c1ccccc1 returned CHX counter 35*, Pf growth 96h 45%, Pf growth 48h 79% and Shiga inhibitor 69*.
Screening CC(CSc1nnnn1-c1ccccc1)Cn1c(N2CCN(C)CC2)nc2c1c(=O)[nH]c(=O)n2C (stereo unspecified) returned CHX counter 5, Pf growth 96h inconclusive, Pf growth 48h inconclusive and Shiga inhibitor 4.
Screening O=C(Nc1cccc(S(=O)(=O)N2CCOCC2)c1)[C@@H]1CCCN1S(=O)(=O)c1ccc(Cl)cc1 returned CHX counter 1, Pf growth 96h 1.9µM*, Pf growth 48h inconclusive and Shiga inhibitor -10.
`CSc1nnc(-c2cc[n+](C)cc2)n1CCO` gave CHX counter -2, Pf growth 96h 5%, Pf growth 48h 14% and Shiga inhibitor -1.
Screening O=C(COC(=O)CNC(=O)c1ccc(Cl)c([N+](=O)[O-])c1)NCC1CCCO1 (stereo unspecified) returned Pf growth 96h 10% and Pf growth 48h -14%.
`O=C(NCc1ccc2c(c1)OCO2)c1ccc(Cl)nc1` gave CHX counter 1, Pf growth 96h -1%, Pf growth 48h 45% and Shiga inhibitor 0.
For Cc1nn(C)c(Oc2ccc(Cl)cc2)c1C(=O)Nc1ccc(F)cc1F the results were CHX counter 0, Pf growth 96h inconclusive, Pf growth 48h 8% and Shiga inhibitor -9.
`O=c1ccc(-c2ccc(S(=O)(=O)Nc3ccccc3Cl)o2)n[nH]1` gave CHX counter -2, Pf growth 96h -29%, Pf growth 48h inconclusive and Shiga inhibitor 18.

Assay outcomes (PubChem)
